In PubChem BioAssay (EPA / NIEHS):
Active and inactive are the calls of the source. Rule for the calls: active = hit-call score of the fitted dose curve at least 0.9, where 1 is the maximum; inactive = score below 0.9.

Columns and labels:
Settings in all cases: mRNA level, 48 h; actives raise or lower the signal
[1] = read-out: Nuclear factor NF-kappa-B p105 subunit (Homo sapiens) (UniProt P19838); assay: LTEA_HepaRG_NFKB1: Life Technologies and Expression Analysis (LTEA) Assay for Nuclear Factor Kappa B Subunit 1 (NFKB1) using HepaRG (AID 2283521);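 note: TaqMan qRT-PCR transcript normalised to ACTB GAPDH and POLR2A housekeeping genes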
How it was run: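 Differentiated human HepaRG cells were exposed for 48 h in serum-free induction medium to eight concentrations (top 100 uM, half-log steps, 0.5% DMSO), in duplicate. NFKB1 mRNA was measured by TaqMan qRT-PCR, normalized to ACTB/GAPDH/POLR2A, and fitted bidirectionally against DMSO.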

[2] = read-out: Protein phosphatase 2A (PPP2R4), PTPA (gene 5524); assay: LTEA_HepaRG_PPP2R4: Life Technologies and Expression Analysis (LTEA) Assay for Protein phosphatase 2A (PPP2R4) using HepaRG (AID 2283522)
How it was run: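 HepaRG, 48 h exposure, 8-pt half-log series from 100 uM, 0.5% DMSO vehicle, duplicates. Readout: PPP2R4 mRNA, Fluidigm qRT-PCR, housekeeping-normalized. Bidirectional curve fit vs DMSO baseline.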

[3] = read-out: Phosphatase and tensin (PTEN), PTEN (gene 5728); assay: LTEA_HepaRG_PTEN: Life Technologies and Expression Analysis (LTEA) Assay for Phosphatase and tensin (PTEN) using HepaRG (AID 2283523)
How it was run: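 HepaRG, 48 h exposure, 8-pt half-log series from 100 uM top, 0.5% DMSO vehicle, duplicates. Readout: Fluidigm qRT-PCR of PTEN transcript; housekeeping normalization (ACTB, GAPDH, POLR2A). Gain or loss fitted relative to DMSO baseline.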

[4] = read-out: solute carrier (SLC22A1), SLC22A1 (gene 6580); assay: LTEA_HepaRG_SLC22A1: Life Technologies and Expression Analysis (LTEA) Assay for solute carrier (SLC22A1) using HepaRG (AID 2283524)
How it was run: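 qRT-PCR readout (TaqMan, Fluidigm arrays) of SLC22A1 transcript, normalized to three housekeeping genes; bidirectional curve fit relative to 0.5% DMSO vehicle. Differentiated human HepaRG cells, 48 h chemical exposure, top concentration 100 uM, half-log steps, eight points.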

[5] = read-out: Pyruvate Dehydrogenase Kinase 4 (PDK4), PDK4 (gene 5166); assay: LTEA_HepaRG_PDK4: Life Technologies and Expression Analysis (LTEA) Assay for Pyruvate Dehydrogenase Kinase 4 (PDK4) using HepaRG (AID 2283525)
How it was run: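 HepaRG (human liver line), 48 h chemical exposure, 8-pt half-log CRC top 100 uM, 0.5% DMSO vehicle, duplicates. Readout: TaqMan qRT-PCR of PDK4 mRNA, housekeeping-normalized; gain/loss fit relative to DMSO baseline.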

[6] = read-out: NAD(P)H dehydrogenase [quinone] 1 (NQO1), NQO1 (gene 1728); assay: LTEA_HepaRG_NQO1: Life Technologies and Expression Analysis (LTEA) Assay for NAD(P)H dehydrogenase [quinone] 1 (NQO1) using HepaRG (AID 2283526)
How it was run: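 qRT-PCR read-out (Fluidigm TaqMan), normalized to three housekeeping genes, after 48 h chemical exposure of HepaRG cells. Concentrations: eight points, top 100 uM, half-log steps, 0.5% DMSO vehicle. Gain or loss of signal fitted relative to DMSO.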

[7] = read-out: Nuclear factor erythroid 2-related factor 2 (Homo sapiens) (UniProt Q16236); assay: LTEA_HepaRG_NFE2L2: Life Technologies and Expression Analysis (LTEA) Assay for Nuclear factor erythroid 2-related factor 2 (NFE2L2) Transcription Factor using HepaRG (AID 2283527);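 note: TaqMan qRT-PCR transcript level normalised to ACTB GAPDH and POLR2A housekeeping genes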
How it was run: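 HepaRG, 48 h dosing, 8-pt half-log series from 100 uM in 0.5% DMSO, duplicates. Read-out: NFE2L2 mRNA by qRT-PCR (ACTB/GAPDH/POLR2A normalization). Bidirectional curve fit vs DMSO baseline.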

[8] = read-out: succinate dehydrogenase complex iron sulfur subunit B (SDHB), SDHB (gene 6390); assay: LTEA_HepaRG_SDHB: Life Technologies and Expression Analysis (LTEA) Assay for succinate dehydrogenase complex iron sulfur subunit B (SDHB) using HepaRG (AID 2283528)
How it was run: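 HepaRG, 48 h exposure, 8-pt half-log series from 100 uM in 0.5% DMSO, duplicates. Readout: SDHB mRNA by Fluidigm qRT-PCR vs housekeeping genes; bidirectional fit relative to DMSO.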

[9] = read-out: Signal transducer and activator of transcription 3 (Homo sapiens) (UniProt P40763); assay: LTEA_HepaRG_STAT3: Life Technologies and Expression Analysis (LTEA) Assay for Signal transducer and activator of transcription (STAT3) using HepaRG (AID 2283529)
How it was run: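 HepaRG, 48 h exposure, 8-pt half-log series (top 100 uM), 0.5% DMSO vehicle, duplicates. Readout: STAT3 transcript by Fluidigm qRT-PCR, housekeeping-normalized; bidirectional fit vs DMSO baseline.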

[10] = read-out: solute carrier (SLCO1B1), SLCO1B1 (gene 10599); assay: LTEA_HepaRG_SLCO1B1: Life Technologies and Expression Analysis (LTEA) Assay for solute carrier (SLCO1B1) using HepaRG (AID 2283530)
How it was run: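 Human HepaRG cultures treated for 48 h with an eight-concentration half-log series topping at 100 uM; SLCO1B1 measured by qRT-PCR and fitted bidirectionally relative to DMSO.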

[11] = read-out: sulfotransferase 2A1 (SULT2A1), SULT2A1 (gene 6822); assay: LTEA_HepaRG_SULT2A1: Life Technologies and Expression Analysis (LTEA) Assay for sulfotransferase 2A1 (SULT2A1) using HepaRG (AID 2283531)
How it was run: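 Gene-expression endpoint in a human liver cell line: SULT2A1 mRNA change after 48 h chemical treatment, curves fitted in both directions relative to 0.5% DMSO vehicle. Concentrations spanned eight half-log steps from 100 uM.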

[12] = read-out: Transforming Growth Factor (TGFA), TGFA (gene 7039); assay: LTEA_HepaRG_TGFA: Life Technologies and Expression Analysis (LTEA) Assay for Transforming Growth Factor (TGFA) using HepaRG (AID 2283532)
How it was run: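 qRT-PCR read-out of TGFA transcript, normalized to three housekeeping genes, fitted bidirectionally against 0.5% DMSO baseline. Human HepaRG cultures received chemicals for 48 h at eight half-log concentrations, top 100 uM.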

[13] = read-out: Transforming Growth Factor (TGFB1), TGFB1 (gene 7040); assay: LTEA_HepaRG_TGFB1: Life Technologies and Expression Analysis (LTEA) Assay for Transforming Growth Factor (TGFB1) Transporter using HepaRG (AID 2283533)
How it was run: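 Eight-point concentration-response (max 100 uM, half-log) in HepaRG under serum-free induction conditions, 48 h. TGFB1 mRNA by qRT-PCR, housekeeping-normalized.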

TIMP1, TIMP1 (gene 7076) = assay: LTEA_HepaRG_TIMP1: Life Technologies and Expression Analysis (LTEA) Assay for TIMP1 using HepaRG (AID 2283534)
How it was run: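 TIMP1 induction or repression in HepaRG cells after 48 h chemical exposure (eight concentrations, highest 100 uM), assessed by normalized qRT-PCR with bidirectional fitting to DMSO controls.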

[14] = read-out: Tumor necrosis factor receptor 1 (TNFRSF1A), TNFRSF1A (gene 7132); assay: LTEA_HepaRG_TNFRSF1A: Life Technologies and Expression Analysis (LTEA) Assay for Tumor necrosis factor receptor 1 (TNFRSF1A) using HepaRG (AID 2283535)
How it was run: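 Assay uses 48 h chemical treatment of differentiated HepaRG monolayers, tested in duplicate at eight concentrations from 100 uM downward in 0.5% DMSO. mRNA is normalized to ACTB, GAPDH and POLR2A, with induction or suppression fitted relative to vehicle.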

[15] = read-out: Thyroid Hormone Responsive (THRSP), THRSP (gene 7069); assay: LTEA_HepaRG_THRSP: Life Technologies and Expression Analysis (LTEA) Assay for Thyroid Hormone Responsive (THRSP) using HepaRG (AID 2283536)
How it was run: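 qRT-PCR read-out (Fluidigm TaqMan), housekeeping-normalized (ACTB/GAPDH/POLR2A). HepaRG, 48 h chemical exposure, 8-pt half-log series from 100 uM in 0.5% DMSO, duplicates. Bidirectional curve fit vs 0.5% DMSO baseline.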

[16] = read-out: Cellular tumor antigen p53 (Homo sapiens) (UniProt P04637); assay: LTEA_HepaRG_TP53: Life Technologies and Expression Analysis (LTEA) Assay for Tumor Protein P53 (TP53) using HepaRG (AID 2283537)
How it was run: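 HepaRG, 48 h exposure, top 100 uM, half-log 8-point, 0.5% DMSO vehicle, duplicates. Read: TP53 mRNA by TaqMan qRT-PCR, normalised to ACTB/GAPDH/POLR2A; bidirectional fit vs DMSO.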

[17] = read-out: UDP glucuronosyltransferase (UGT1A1), UGT1A1 (gene 54658); assay: LTEA_HepaRG_UGT1A1: Life Technologies and Expression Analysis (LTEA) Assay for UDP glucuronosyltransferase (UGT1A1) using HepaRG (AID 2283538)
How it was run: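 HepaRG, 48 h chemical exposure (top 100 uM, half-log 8-pt, 0.5% DMSO vehicle), duplicate wells; qRT-PCR (TaqMan, Fluidigm array) for UGT1A1 mRNA, housekeeping-normalized; bidirectional curve fit vs DMSO baseline.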

[18] = read-out: UDP glucuronosyltransferase (UGT1A6), UGT1A6 (gene 54578); assay: LTEA_HepaRG_UGT1A6: Life Technologies and Expression Analysis (LTEA) Assay for UDP glucuronosyltransferase (UGT1A6) using HepaRG (AID 2283539)
How it was run: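 Measures mRNA change in HepaRG hepatic cells exposed 48 h to chemicals (eight-point, maximum 100 uM, 0.5% DMSO vehicle) in serum-free induction medium. Expression normalized to endogenous controls; DMSO served as negative control and baseline.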

[19] = read-out: X-box binding protein 1 (XBP1), XBP1 (gene 7494); assay: LTEA_HepaRG_XBP1: Life Technologies and Expression Analysis (LTEA) Assay for X-box binding protein 1 (XBP1) using HepaRG (AID 2283540)
How it was run: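 Eight concentrations (half-log, highest 100 uM, 0.5% DMSO) tested in duplicate on HepaRG cells over 48 h in serum-free induction medium; qRT-PCR of XBP1 normalised to ACTB, GAPDH, POLR2A.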

Nuclear factor erythroid 2-related factor 2 (Homo sapiens), sequence (Q16236 whole entry, looked up): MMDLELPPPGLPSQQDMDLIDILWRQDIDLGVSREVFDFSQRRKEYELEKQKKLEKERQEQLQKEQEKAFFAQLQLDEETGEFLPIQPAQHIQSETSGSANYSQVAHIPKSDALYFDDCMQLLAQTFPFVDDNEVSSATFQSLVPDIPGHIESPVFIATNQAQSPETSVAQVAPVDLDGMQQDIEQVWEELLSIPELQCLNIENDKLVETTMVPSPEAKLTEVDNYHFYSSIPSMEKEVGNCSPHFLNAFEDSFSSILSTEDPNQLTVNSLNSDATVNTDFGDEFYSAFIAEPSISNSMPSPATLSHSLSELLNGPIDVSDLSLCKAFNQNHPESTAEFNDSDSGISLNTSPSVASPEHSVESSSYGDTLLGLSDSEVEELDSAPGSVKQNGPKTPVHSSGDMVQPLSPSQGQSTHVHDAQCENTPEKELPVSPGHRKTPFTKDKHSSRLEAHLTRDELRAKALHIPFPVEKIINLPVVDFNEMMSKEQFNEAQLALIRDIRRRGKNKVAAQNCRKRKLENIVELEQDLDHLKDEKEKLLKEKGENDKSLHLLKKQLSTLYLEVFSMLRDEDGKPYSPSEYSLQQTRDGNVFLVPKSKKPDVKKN
Signal transducer and activator of transcription 3 (Homo sapiens), sequence (P40763 whole entry, looked up): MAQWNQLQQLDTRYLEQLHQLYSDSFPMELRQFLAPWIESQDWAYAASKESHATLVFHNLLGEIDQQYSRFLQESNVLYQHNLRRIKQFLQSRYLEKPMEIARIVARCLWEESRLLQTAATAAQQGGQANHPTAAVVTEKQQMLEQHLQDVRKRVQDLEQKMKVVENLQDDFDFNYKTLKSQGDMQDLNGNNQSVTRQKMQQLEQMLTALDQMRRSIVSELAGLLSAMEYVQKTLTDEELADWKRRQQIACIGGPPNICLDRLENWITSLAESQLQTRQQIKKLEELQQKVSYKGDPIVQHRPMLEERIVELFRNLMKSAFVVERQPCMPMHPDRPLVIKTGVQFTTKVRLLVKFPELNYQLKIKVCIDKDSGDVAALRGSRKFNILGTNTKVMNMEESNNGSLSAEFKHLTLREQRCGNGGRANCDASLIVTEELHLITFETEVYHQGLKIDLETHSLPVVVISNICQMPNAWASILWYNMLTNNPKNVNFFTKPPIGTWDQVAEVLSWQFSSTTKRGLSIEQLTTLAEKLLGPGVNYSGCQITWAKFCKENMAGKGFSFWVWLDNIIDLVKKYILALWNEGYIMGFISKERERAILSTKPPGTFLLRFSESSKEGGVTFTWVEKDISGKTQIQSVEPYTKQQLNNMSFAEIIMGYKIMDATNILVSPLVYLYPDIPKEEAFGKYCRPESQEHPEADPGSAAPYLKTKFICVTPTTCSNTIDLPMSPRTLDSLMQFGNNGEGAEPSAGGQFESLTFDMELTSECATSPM
Nuclear factor NF-kappa-B p105 subunit (Homo sapiens), sequence (P19838 whole entry, looked up): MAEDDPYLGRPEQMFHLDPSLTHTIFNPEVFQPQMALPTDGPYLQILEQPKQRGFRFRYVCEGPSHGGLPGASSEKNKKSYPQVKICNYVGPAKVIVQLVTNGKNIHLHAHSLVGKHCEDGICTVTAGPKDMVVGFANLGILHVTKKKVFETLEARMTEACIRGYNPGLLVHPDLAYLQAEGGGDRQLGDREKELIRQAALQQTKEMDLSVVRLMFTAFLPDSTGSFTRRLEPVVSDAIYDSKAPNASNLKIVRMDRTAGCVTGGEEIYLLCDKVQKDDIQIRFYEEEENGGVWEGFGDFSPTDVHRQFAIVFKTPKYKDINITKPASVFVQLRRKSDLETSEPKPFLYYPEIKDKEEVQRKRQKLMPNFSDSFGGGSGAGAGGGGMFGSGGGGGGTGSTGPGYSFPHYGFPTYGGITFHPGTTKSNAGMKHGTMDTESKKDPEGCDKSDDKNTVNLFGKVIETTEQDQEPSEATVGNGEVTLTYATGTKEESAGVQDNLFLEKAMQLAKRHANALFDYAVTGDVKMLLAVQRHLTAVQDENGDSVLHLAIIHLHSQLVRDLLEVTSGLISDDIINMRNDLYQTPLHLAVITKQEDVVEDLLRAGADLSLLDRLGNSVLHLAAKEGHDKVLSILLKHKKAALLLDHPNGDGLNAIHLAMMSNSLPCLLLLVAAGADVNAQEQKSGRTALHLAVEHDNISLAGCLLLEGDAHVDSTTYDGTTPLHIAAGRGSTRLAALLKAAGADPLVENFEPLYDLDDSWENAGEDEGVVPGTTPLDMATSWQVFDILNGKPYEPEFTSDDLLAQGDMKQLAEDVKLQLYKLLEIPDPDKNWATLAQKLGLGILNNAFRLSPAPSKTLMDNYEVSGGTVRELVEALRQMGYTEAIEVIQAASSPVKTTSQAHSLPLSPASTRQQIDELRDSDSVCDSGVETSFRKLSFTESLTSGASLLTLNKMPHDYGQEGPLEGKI
Cellular tumor antigen p53 (Homo sapiens), sequence (P04637 whole entry, looked up): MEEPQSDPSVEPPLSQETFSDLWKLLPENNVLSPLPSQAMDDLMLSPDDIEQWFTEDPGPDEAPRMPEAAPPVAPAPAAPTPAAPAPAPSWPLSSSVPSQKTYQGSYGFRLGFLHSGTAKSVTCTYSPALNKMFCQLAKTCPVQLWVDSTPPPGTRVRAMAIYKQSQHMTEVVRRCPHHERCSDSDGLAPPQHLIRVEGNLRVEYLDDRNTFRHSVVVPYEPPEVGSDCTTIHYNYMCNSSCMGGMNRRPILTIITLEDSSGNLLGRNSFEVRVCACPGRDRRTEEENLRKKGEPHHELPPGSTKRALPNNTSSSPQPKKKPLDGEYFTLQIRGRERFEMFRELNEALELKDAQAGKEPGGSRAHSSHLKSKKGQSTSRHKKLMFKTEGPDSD

In the case of O=C(O)c1ccc([N+](=O)[O-])cc1, the outcome [1] is reported as “inactive”, the outcome [2] is reported as “inactive” and the outcome [3] is reported as “inactive”. The outcome [4] was “inactive”, the outcome [5] was “inactive” and the outcome [6] was “inactive”. For the same compound, the outcome [7] was “inactive”, the outcome [8] was “inactive” and the outcome [9] was “inactive”. The outcome [10] was “inactive”, the outcome [11] was “inactive” and the outcome [12] was “inactive”. The outcome [13] was “inactive”, the outcome (TIMP1, TIMP1 (gene 7076)) was “inactive” and the AC50 [14] was 646 nM (active). For the same compound, the outcome [15] was “inactive”, the outcome [16] was “inactive” and the outcome [17] was “inactive”. For the same compound, the outcome [18] was “inactive” and the outcome [19] was “inactive”.
